# Rows were chosen to be rich in hits. Some 7.4% of all compounds tested hit in one or more screens of this group.
# Luc counter: Counterscreen for Luciferase (Kinase-Glo TM) Inhibition. Potency, µM (series often up to 38.3 µM), without a hit: top-dose activity change, negative = inhibition, usual class: inhibitors. AID 1379, 2008. hit rate 0.28% among 200,000. Kinase-Glo luciferase, ATP luminescence, 8 min. Luciferin 4-monooxygenase (Photuris pensylvanica), Q27757; note: % is set by controls: 0 for no effect and ±100 for the full control effect; nearly all actives have a fitted effect of over 60% in size
#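 Inhibition of Kinase-Glo luciferase light generation was assessed at 10 uM ATP in pH 7.2 imidazole buffer, with luminescence measured after eight minutes at ambient temperature.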
# NPC1 prom act: qHTS Assay for NPC1 Promoter Activators. Huh7 NPC1 promoter luciferase reporter, 24 h. Potency, µM (top dose mostly 9.22 µM), without a hit: at the top dose activation, actives largely listed as activators. hit rate 2.4% among 320,000; note: % of control where 0% means no effect; nearly all actives have a fitted effect of over 60% in size
#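 Stable NPC1-promoter luciferase Huh7 line; cpd (DMSO) 24 h, 37 °C, 5% CO2; Amplite luciferase reagent 10 min RT; luminescence readout. qHTS format.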
# ELG1 genotoxic: qHTS screen for small molecules that induce genotoxicity in human embryonic kidney (HEK293T) cells expressing luciferase-tagged ELG1; Potency, µM (titrated, usually from 46 µM), inactives show top-dose activity change, positive = activation, most hits filed as activators; hit rate 1.3% among 330,000; HEK293T ELG1-luciferase reporter, luminescence, 16 h; AID 504466, 2011; note: % of control where 0% means no effect; nearly all actives have a fitted effect of over 60% in size
#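 After overnight (16 hr) compound treatment at 37 °C, ELG1-luciferase HEK293T cells were lysed with ONE-Glo; luminescence quantified 30 min later at room temperature.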
# Rab9 promoter act: qHTS Assay for Rab9 Promoter Activators; Huh7 Rab9 promoter-luciferase reporter, luminescence, 24 h; Potency, µM (series often up to 9.22 µM), inactives show at the highest dose activation, negative = inhibition, usual class: activators; hit rate 2.8% among 320,000; note: % of control where 0% means no effect; nearly all actives have a fitted effect of over 60% in size
#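 Rab9 promoter-driven luciferase in stably transfected Huh7 cells; 1500 cells/well rested 2 h, exposed to compound in DMSO for 24 h at 37 °C, 5% CO2. Luminescence read 10 min after adding luciferase reagent at ambient temperature.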
# SMN2 splice enh: qHTS Assay for Enhancers of SMN2 Splice Variant Expression | HEK293 SMN2-luciferase splicing reporter, luminescence, 30-36 h | Potency, µM (top dose mostly 46.1 µM), without a hit: top-dose activity change, positive = activation, hits mostly activators | hit rate 2.8% among 210,000; note: % of control where 0% means no effect; nearly all actives have a fitted effect of over 55% in size
#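 HEK293 cells carry an SMN2 […]–luciferase reporter in which exon 7 inclusion puts luciferase in frame. Cells were plated 10-12 h before compound addition, then incubated 30-36 h at 37C. ONE-Glo luminescence was read; sodium butyrate at 4.5 mM final served as control.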
# FLuc counter: qHTS profiling assay for firefly luciferase inhibitor/activator using purifed enzyme and Km concentrations of substrates (counterscreen for miR-21 project) | hit rate 6.9% among 360,000 | Luciferin 4-monooxygenase (Photinus pyralis), P08659 | AID 588342, 2011 | Potency, µM (highest dose often 57.5 µM), for inactives: top-dose activity change, negative = inhibition, hits mostly inhibitors | purified FLuc, Km substrates, luminescence inhibition;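 note: plate controls were vehicle for no effect and reference inhibitor for full effect; nearly all actives have a fitted effect of over 55% in size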
# Target sequence (P08659 whole entry, looked up): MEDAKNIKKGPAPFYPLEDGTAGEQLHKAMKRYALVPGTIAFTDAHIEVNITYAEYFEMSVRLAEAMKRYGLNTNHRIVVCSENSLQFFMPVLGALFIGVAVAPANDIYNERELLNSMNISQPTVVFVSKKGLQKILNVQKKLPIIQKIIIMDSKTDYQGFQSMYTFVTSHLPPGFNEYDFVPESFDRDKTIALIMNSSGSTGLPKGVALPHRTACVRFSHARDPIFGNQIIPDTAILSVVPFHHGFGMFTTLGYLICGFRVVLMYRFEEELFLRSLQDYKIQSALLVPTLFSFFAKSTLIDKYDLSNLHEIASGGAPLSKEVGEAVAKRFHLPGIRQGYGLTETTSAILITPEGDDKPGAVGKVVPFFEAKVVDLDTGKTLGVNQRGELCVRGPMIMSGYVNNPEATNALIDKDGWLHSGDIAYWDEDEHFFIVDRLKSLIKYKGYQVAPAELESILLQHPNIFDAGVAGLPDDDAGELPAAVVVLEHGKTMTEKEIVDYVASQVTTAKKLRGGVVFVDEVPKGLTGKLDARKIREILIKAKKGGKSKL
#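 Purified P. pyralis luciferase (10nM final) with 10uM D-luciferin and 10uM ATP (Km levels) in 50mM Tris acetate pH 7.5, 10mM Mg acetate, 0.01% Tween-20, 0.05% BSA; qHTS 6-point titration, ~60 µM downward; luminescence read.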
# Numbers without * were called inactive; ? = inconclusive; . = not tested or not shown; [ ] = another dose, or the depositor's remark. Calls come from the whole dose curve; as a rule, active = well fitted curve in the direction sought with a large enough effect; inconclusive = small, poorly fitted or top-dose-only effect, or another doubt; inactive = no such curve, though single readings can be large; an effect the other way counts as inactive or inconclusive. Potency is the fitted concentration of half-maximal effect.
SMILES,Luc counter,NPC1 prom act,ELG1 genotoxic,Rab9 promoter act,SMN2 splice enh,FLuc counter
CC(C)(C)c1ccc(C(=O)Nc2ccc(-c3nc4cc(Cl)ccc4o3)cc2)cc1,.,.,.,.,-12%,-1%
COc1cccc(-c2cc(C(=O)NCc3cccs3)no2)c1,.,3.2µM*,23µM*,3.2µM*,.,4.8µM*
COc1ccc(CNC(=O)CC(c2ccc(OC)c(OC)c2)N2Cc3ccccc3C2=O)cc1 (configuration not stated),.,.,.,.,.,-6%
Cc1csc(NC(=O)c2ccc(C)o2)n1,-18%,?,?,3.5µM*,.,15µM*
CN1CCc2c(sc3c2C(=O)NC(c2ccc(OC(=O)c4ccc(Cl)cc4)cc2)N3)C1 (configuration not stated),.,.,.,.,-8%,-15%
CCCCCCN1C=CC(=C/C=C(\C#N)C(=O)OCC)C=C1,-2%,-1%,-7%,-5%,-7%,9%
CC(=O)N1CCCc2cc(S(=O)(=O)N(C)CC(=O)Nc3ccc(C)cc3C)ccc21,.,.,.,.,.,-2%
O=C1Cc2c([nH]c3ccc(Br)cc23)-c2ccccc2N1,-3%,0.52µM*,.,0.37µM*,11µM*,.
O=C(O)CCSc1nc2ccccc2s1,4%,-4%,-13%,0%,-32%,21µM*
O=C(Nc1ccccn1)c1ccc(C(=O)Nc2ccccn2)cc1,.,?,13%,?,.,?
COC(=O)N1CCC2(CC1)CN(c1ccccc1)C2,0%,.,.,.,-4%,.
COc1ccccc1/C=C/C(=O)c1ccc(NC(C)=O)cc1,-2%,8%,-1%,0%,.,15µM*
Clc1ccc(-c2nnc(-c3ccc(Br)o3)o2)c(Cl)c1,8%,1.6µM*,9.2µM*,?,?,3µM*
O=C(/C=C/c1ccccc1)Nc1cccc(S(=O)(=O)Nc2ccccc2F)c1,0%,-2%,-3%,-3%,12%,6.7µM*
CN(Cc1ccccc1)C(=O)[C@H](Cc1ccc2ccccc2c1)NC(=O)[C@@H]1CCCN1C(=O)Nc1ccccc1[N+](=O)[O-],1%[39.9 µM],.,.,.,.,.
Oc1ccc(/C=N/N2CCCCC2)cc1O,.,-22%,?,-3%[1.84 µM],.,?
COc1ccc(-c2cc3ccc(O)cc3oc2=O)cc1,.,1.3µM*,8.2µM*,3.2µM*,.,4.8µM*
Cc1c(CCC(=O)N[C@@H](CCCNC(N)=O)C(=O)O)c(=O)oc2cc3oc4c(c3cc12)CCCC4,.,3%,7%,9%,.,15µM*
COc1ccc(NC(=O)CC2C(=O)N(c3ccc(C)cc3)C(=O)N2CCc2ccccc2)cc1 (configuration not stated),.,.,.,.,27%,0%
Cc1ccc(C(=O)O/N=C(\c2ccccc2)c2cccnc2)cc1,1%,-3%,2%,1%,-10%,17µM*
CCc1ccc(-n2nc3ccc(NC(=O)c4ccc(C#N)cc4F)cc3n2)cc1,.,.,.,.,-3%,6%
COc1cccc(NC(=O)c2c(F)cccc2F)c1,.,27%,10µM*,?,.,?
NS(=O)(=O)c1cccc(NC(=O)c2cccc(S(=O)(=O)N3CCCCCC3)c2)c1,.,.,-4%,.,.,.
CCCCn1c(C)cc2c(c1=O)C1O[C@](c3ccc(OC)cc3)(Cc3cc(OC)c(OC)cc31)O2,.,-6%[1.84 µM],.,3%[1.84 µM],.,?
CN(C)C[C@H]1CCC2=C(C1=O)C(c1ccc(Cl)c(Cl)c1)C1=C(CC[C@H](CN(C)C)C1=O)O2,-4%[7.66 µM],.,.,.,-43%[9.22 µM],.
SMILES,Luc counter,NPC1 prom act,ELG1 genotoxic,Rab9 promoter act,SMN2 splice enh,FLuc counter
Cc1nc2nc(-c3cccnc3)[nH]n2c(=O)c1C,-9%,2%,14%,-2%,-12%,?
CCOC(=O)c1cccc(NC(=O)c2ccccc2C)c1,1%,28%,7%,?,9%,-19%
CCCN1CCC(=O)N([C@H](CSc2ccccc2)CC(C)C)CC1,.,3.2µM*,?,3.2µM*,.,21µM*
Cc1ccc(-c2cc(C(=O)N3CCN(c4ccc(O)cc4)CC3)c3ccccc3n2)cc1,.,.,0%,.,.,.
COc1ccc(C2CC(c3ccc4ccccc4c3)=NN2C(=O)CN2CCC(C(N)=O)CC2)cc1 (configuration not stated),-2%,16%,-11%,?,-102%,?
CC(=O)Oc1cc(OC(C)=O)c2c(c1)OC(c1ccc(OC(C)=O)c(OC(C)=O)c1)C(OC(C)=O)C2 (configuration not stated),-1%,.,.,.,-4%,.
Cc1cc(NC(=O)c2ccccc2F)ccc1-c1nc2ccccc2s1,.,.,.,.,.,0.67µM*
CCOC(=O)Cc1csc(NC(=O)Nc2ccc(Cl)cc2)n1,.,-6%,-6%,-7%,.,6µM*
CCCOc1ccc(-c2nnn(CC(=O)N3CCC(C)CC3)n2)cc1,-5%,1%,2%,0%,-35%,17µM*
Nc1cccc(-c2nc3ccc(C(=O)c4ccccc4)cc3[nH]2)c1,.,18%,?,24%,.,0.76µM*
C=CCOC(=O)c1sc(NC(=O)c2ccc(OC)cc2)nc1C,-12%,-37%,?,2%,?,?
Cc1cc(C(=O)N/N=C2\CC(=O)c3ccccc32)c(C)n1-c1ccc(F)cc1,.,-24%,11%,?,.,8.5µM*
Cc1nnc(SCc2nc3ccccc3s2)n1N,-7%,11%,13µM*,-29%,.,9.5µM*
Cc1ccnc(NC(=O)COc2ccc3c(c2)CCC3)c1,.,3.2µM*,2.1µM*,2.5µM*,.,0.21µM*
Cc1cccc(N2CCN(C(=O)CN3C(=O)C4CC=CCC4C3=O)CC2)c1C (configuration not stated),4%,?,10%,3.2µM*,1%,17µM*
CC1CN(C2=NC(=O)/C(=C3/C(=O)N(Cc4ccc(F)cc4)c4ccccc43)S2)CC(C)O1 (configuration not stated),.,-4%,-3%,2%,.,?
COc1cccc(CCNc2ncnc3c2nnn3C)c1,.,.,.,.,.,-6%
COc1cccc(NC(=O)c2ccccc2-c2ccccc2C(=O)O)c1,.,-2%,-2%,1%,.,1%
